This is an account of results in the supplement of paper PMC11417369.

In all, about 25,000 sequences were measured (“ln(normalized median fluorescence intensity)”: median about 6.7, highest 2% from about 10 on). The list comes from a sample in which the highest values are over-represented; it also holds similar and randomly drawn sequences.

The assay concerns PfHDP1 homeodomain (GST-tagged). The experiment in a line: gcPBM binding intensity (ln(normalized median fluorescence intensity)); higher = stronger DNA binding. In a few lines:
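The binding buffer was 1× PBS containing 1% milk, 0.2 mg/ml BSA, 0.5% salmon testes DNA and 0.03% Triton X-100. In it, GST-tagged P. falciparum DNA-binding domains expressed in E. coli were applied for 1 h to an Agilent 4 × 180k array of primer-extended double-stranded 36-bp intergenic genomic probes plus negative controls. Binding intensity, read with Alexa488 anti-GST antibody and a 488 nm scan, is the highest Masliner-normalised natural-log median intensity across replicate spots of either probe orientation.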
“AAATTCCACCAACACACACACATATAAATAAATAAA [CACACA_site1233]”: the “gcPBM binding intensity (ln)” value came to 6.84.
Turning to “TTTTTAAAATTTTTAAAAATATTATGTTAAATATAT [CACACA_negctrl_site415]”, the “gcPBM binding intensity (ln)” value is 6.29.
Turning to “TTTTATTTTTTATTTGCACACAATATGTAAAAAAAT [CACACA_site2927]”, the “gcPBM binding intensity (ln)” value is 10.6.
On to “TATATTTTAATTTGAAGTACTAATATTTATTTATAT [XGTACX_site7458]”, for which the “gcPBM binding intensity (ln)” value is 6.14.
As for “ACATCAAGCAGACACACACACACACCCACCCACCCA [CACACA_site8012]”, the figure is 6.5.
With AAACAATATTCTCAAGTGCAAAAAGAAAAAAGAAAT, the “gcPBM binding intensity (ln)” value was determined as 9.37.
Take TAAGATATAAAAAATGTGCACATTAAAGTATTAATT: the “gcPBM binding intensity (ln)” value was 10.5.
The figure for “TTATATGTATATATAGTGCAGAACAAAAGATTATAT [GTGCAC_site9599]” is 7.69; for “ATAAAATATATATATATAAAAATAAATACATAAATA [GTGCAC_negctrl_site157]” it is 6.31.
For the sequence “GTGCAAAATATTTTTACACACAAATTCTTACAACAG [CACACA_site7556]”, the “gcPBM binding intensity (ln)” value amounted to 7.77.
As for “TATTTAAAAATATATACACACATTTTATATTATTAT [CACACA_site781]”, the figure is 6.32; as for “TTCTTAAGGAACGAACGTACAGAATAAAAAGTAAAA [XGTACX_site4294]”, 6.61; as for ATATTTTATATAATAGTGCAAATAATATTAAATAAT, 9.78.
“TACTTTTTAGGAAAGTGTACAAGCATATAAGGAATA [XGTACX_site2834]”: the “gcPBM binding intensity (ln)” value was 6.83.
“TATATTATATATATATGTACATATGGCAAAACATTA [XGTACX_site7958]”: the “gcPBM binding intensity (ln)” value came out at 7.12.
The figure for TGTATTCTCTTAGTAGTGCATTTGAAGATTATATAA is 8.81.
The figure for “TAATGAAGCTTATGCACACGTTCATTATTTATATTA [CACACA_site3219]” is 10.4; for TTTGAATACTGAATGGTGCAAATTGTTCTCCCCATG it is 10.5; for “AAACAAGTAATTGTTATTATTATTATATTATTATTA [CACACA_negctrl_site402]” it is 6.12.
For “ATATCGTTATTTTTATGTACTAAAATATTTAATTAT [XGTACX_site3516]”, the “gcPBM binding intensity (ln)” value worked out at 7.03.
As for “ACAAAAAAATAAGGTGCACACAAAAAAAAAAAAAAA [CACACA_site8171]”, the figure is 9.22; as for “TTTTTCATAAAACACACACACAAAAATAATGTGGAA [CACACA_site3687]”, 6.56; as for “ATACTAAATGAACACACACACATATAGATTTATAAC [CACACA_site6200]”, 6.87.
As for “TAAATTAATACCTATGCACACATTTTTTTTTTTAAA [CACACA_site1238]”, the figure is 8.59.
Regarding “TTCAAAACTTAAAATCGTACAAGACAATTATTATAT [XGTACX_site6626]”, the “gcPBM binding intensity (ln)” value amounted to 6.32.
As for “TATGGTTTTAAAAAATGTACGCAAGTGCGTTAATTT [XGTACX_site3945]”, the figure is 7.62; as for “TTTTGGCTGATCAGATTTAACAAAAAAAAAAAAAAA [CACACA_negctrl_site671]”, 6.06; as for “TAATATAATCTGAGTGCACACAAATAAATAAACATA [CACACA_site8032]”, 11.2.
“ATTTATGTTATATATACACACACAAAAGAAAAAAAA [CACACA_site8977]”: the “gcPBM binding intensity (ln)” value worked out at 6.89.
As for “TATAATAATACTTATTGTACTATTAGTTTAATTCAT [XGTACX_site6638]”, the figure is 6.15; as for “CATCAATGCTAATTATGTACTTACATAAATAACCCT [XGTACX_site968]”, 6.52; as for “TTATCATTTGGACACGCACACACACCGAAAAAGAAA [CACACA_site8008]”, 7.13.
For the sequence “TTTTTTTTTTTTTTGTGTACTAATATTATAAATTTT [XGTACX_site4405]”, the “gcPBM binding intensity (ln)” value was 6.44.
Take “AAACATAAAGAAAAAAAAAATATATATTTATTTATT [GTGCAC_negctrl_site357]”: the “gcPBM binding intensity (ln)” value came out at 6.33.
Regarding “AATAGCTAGCTGTGCACACAAACATATTTTCCAAAT [CACACA_site880]”, the “gcPBM binding intensity (ln)” value worked out at 10.3.
For “ATATTTATTTATATTACACACATGTGCAATTAAACT [CACACA_site6928]”, the “gcPBM binding intensity (ln)” value was determined as 10.7.
As for “TTTTAAATATGCCATACACACTACTCTATAATAAAT [CACACA_site6987]”, the figure is 6.56; as for “ATATATGTAATAAATAGTACACACACACATATATAT [XGTACX_site2817]”, 7.35; as for “TATATGTAGATTAAACGTACTTACAACGGAATTATC [XGTACX_site3036]”, 6.67.
With “TTTAGTTTTTATATAGCACACATATTGTGATTATGT [CACACA_site8316]”, the “gcPBM binding intensity (ln)” value worked out at 6.82.
In the case of “TTATATATTTATAAATGTACGTATAAGAATTTAATT [XGTACX_site8541]”, the “gcPBM binding intensity (ln)” value was 6.68.
For “AGCCATATCTTTTTTGCACACACTACAATAAAACAA [CACACA_site1650]”, the “gcPBM binding intensity (ln)” value amounted to 10.1.
As for “TGTAGTTTGTCCCATGCATGTTCCATTAAAATATAT [TGCATGCA_site854]”, the figure is 7.57; as for “TAAGATGATATAGACTGTACATATTGAACTTACAAG [XGTACX_site4290]”, 6.29; as for “TATTCTAATTTTTAAACACACAAATATAAATAAGTA [CACACA_site3149]”, 6.35.
Consider “ATCATCCAAGATCTTACACACATATTAAATAAATAA [CACACA_site1473]”, for which the “gcPBM binding intensity (ln)” value came to 6.66.
The figure for TATTTTTATTATATGGTGCATATATACATACATATA is 9.96; for “TTAACATCAAAATATGCACACAAACAATTAGCGGTA [CACACA_site8801]” it is 9.76.
